The values below come from PubChem BioAssay AID1508600 (Functional Genomics Laboratory (NCATS/FGL), 2020).

Out of some 53,000 sequences screened, about 3,700 (7%) were called active. Shown is part of a subset that was picked to be rich in actives. Values without a mark were called inactive.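 How the source made its calls: active means gene knockdowns whose robust z-score for IL-1 alpha signal is at least 2 or at most -2, so actives lie on both sides; inactive means the rest.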

This assay in a line: Components of the Cytosolic LPS Sensing Pathway: Gene Identification via Genome-wide siRNA Screen.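 Further: robust z of the log signal after scaling to non-targeting control siRNA wells of the plate.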 The settings on record: RAW264.7 macrophages, IL-1a HTRF, actives lie on both sides, screened at 100 nM (by protocol), cells primed 5 h with Pam3CSK4 first. The gist of the method: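 Using IL-1a HTRF as read-out, the screen measured release from RAW264.7 cells after 48h siRNA knockdown (100 nM), 5 h Pam3CSK4 priming and 24 h cytosolic LipidA. Values were expressed relative to negative-control wells as robust z-scores.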
For GGAGGGACAUGGAGAUUACTT against Ptpn18, the z-score is 3.15 (active).
As to CCUAUCCAGAUGUCAUUAATT against Hoxa11, the z-score is 0.849.
The value for GGUCGUGCGAUCCACAGAUTT against Vangl2 was -0.44; that for GGUCAAAGAUGGAGUAAAUTT against Tmem87a was -2.31 (active); that for GGAUGAUUGAGAUAGCGAATT against Polr1e was 0.608.
Consider GGAAGACUUCGUGUUGACATT against Proz, for which the z-score is 0.223.
For the sequence CCAAUAAAAGUGCACACCUTT against Actb, the z-score is 2 (active).
The value for GGAAAUCCAGAAGCGUGUGTT against Gtpbp3 was -0.436.
Regarding CCGGCAGACCUGUGACAUUTT against Rgs14, the z-score is 0.0166.
Consider GGACACAAAUGACAUCAACTT against Sirpa, for which the z-score was 2.13 (active).
GGUUGUUACCUUACUGUACTT against Olfr532: the z-score is 0.952.
Regarding GGGAUGUGAUAGUUCAUAATT against Stil, the z-score is -0.304.
For the sequence CCCGUUCGUGCAUGAGUUATT against Lpcat4, the z-score is 0.532.
With GGAAGUGCUGCACAUACUATT against Bnc2, the z-score was -0.525.
Consider GGGAGCAAAUGUAAUUUAUTT against Tbpl1, for which the z-score is 0.842.
In the case of “GCGAGCUAAUGUCACAUUCTT against Il17ra”, the z-score is 3.74 (active).
Turning to GGCUACCUACAGCACCAACTT against Esyt1, the z-score was -1.58.
Turning to GGAAAACAACGAAUUGCUCTT against Uri1, the z-score is 0.791.
For GGAAUGCAUGCUAAUUCAGTT against Thsd1, the z-score is 1.1.
On to GGGCUCUGAAUUGAAGAAATT against Ralgps2, for which the z-score was -0.163.
The result for GGACUUGACCCUGUCUUUGTT against Ostm1 reads 0.871.
Turning to AUUCAUUGGGAAAAAUUAUTT against Olfr127, the z-score is -2.38 (active).
The value for GCCACUGUCACUUUUGUACTT against Arl11 was -1.08; that for GGAAAAUCACAAUCACUUGTT against Ccdc43 was -0.669; that for GCUGCCUCAUUUCUGGAUGTT against Klk11 was 1.1.
The result for GGAAUUAUGAACAAAUUGCTT against H2-M9 reads 0.702.
The value for GCUUUGUUGGGAGUGAAAUTT against Olfr728 was -2.11 (active); that for GCAAGACGGUGAUUGUAACTT against Pck2 was -0.243.
Consider GGUGAACCUGGAAGAACUATT against Manea, for which the z-score is 1.64.
Regarding GCAGUAUGUAAACCCUUACTT against Olfr1463, the z-score was 0.558.
For the sequence GCCAAACGUGGGUUUGAUATT against Ccna1, the z-score was 4.74 (active).
In the case of GCCUAUCUACGACCUCAUCTT against Kel, the z-score was -0.768.
In the case of GGAAGGCCAUUUCAACUAATT against Olfr1367, the z-score is 1.54.
Take GGCCGAGAGUAUUUCUACATT against Efna5: the z-score is -0.254.
As for UCCAGAGGAUCCGCUGUGATT against Krt74, the z-score is -0.632.
Turning to GUGGAAAAUUGAAGGGACGTT against Ndufb3, the z-score was 3.69 (active).
Take GGAGCUGAGGAAUUGAUCCTT against Pudp: the z-score is -1.97.
As to GGCUGUCAUCCAAGAACUUTT against Mtcp1, the z-score is 0.176.
Consider GGAGUAGCUGUACUCAACATT against Olfr790, for which the z-score was -0.246.
The result for GGACACAGGGUCUCUUACATT against Msrb2 reads -1.25; that for CCUAAAAGACUUCAUCCGUTT against Kcnh8, 2.32 (active).
For CGGUCAAGGACAGGAAGUGTT against Eif4b, the z-score was 0.518.
GGAUCAUCAAGAUAUAGAUTT against Trpm7: the z-score was 2.44 (active).
The value for CGCACACAGUCGUAUGUACTT against Ryr1 was -1.21; that for GGUGUUGAAAUAAUUUCUCTT against Phospho2 was -0.285.
As for “GCCUUAAUGAGGGUUAUGCTT against Fbp1”, the z-score is -1.11.
For the sequence GGCAUAUCUGAGGUGAAUCTT against Sec23b, the z-score is -1.57.
For CCUCCUGACUACAAGAACUTT against Utp14a, the z-score was 0.911.
As for GGUCGUGUACAAGUACAUATT against Mrps24, the z-score was 2.24 (active).
Take GGGAGUUAUAUAAAUGCAUTT against Taf7l: the z-score was -1.13.
Regarding GGUGAAAGGAGCAAAUGAUTT against Fyco1, the z-score was -0.332.
The result for GGUCAUGGGACAGCAAAUGTT against Tmco6 reads -1.67.
As for CCAAUUGGAAUCCCAUUUUTT against Cd47, the z-score is -0.273.
The result for GGGAAUUAUGGGCUUACCGTT against 4931414P19Rik reads -0.414.
GGUAGCCAUAUCUAACAGCTT against Scd1: the z-score is -2.02 (active).
With CGUAAGUGGACGACGGUUCTT against Kcnd3, the z-score was 0.106.
As for GGCCUAAUCGAAAUGUGGCTT against Trim12a, the z-score was 0.515.
With GGGUCAGAUGGUACCAAGATT against Adamts18, the z-score was 0.0174.
The result for GGUGUCAAGAAGAAUGUCCTT against Megf11 reads 3.2 (active); that for GGUCAUAGCAUCUACGGCUTT against Gm4793, -0.11.
Turning to GGUUCCUGGGAACCUAAGUTT against Med25, the z-score was 2.02 (active).
With “CCGUCGUCCUAGAAAAACCTT against Nsun7”, the z-score is -1.18.
Regarding GGGUAAUAGACCAUUUCUUTT against Olfr124, the z-score was 0.255.
GGCCUCAAACUGAAUAUUATT against Serpina7: the z-score is 0.472.
The value for GGAGAAAGGAUUAUAGAUGTT against Klk7 was 0.202.
With GGAUUCAGCAAAUGCUUCCTT against Rcor3, the z-score was 2.31 (active).
For the sequence GGAAGAAGAGGAUGAGAUUTT against Clcn6, the z-score was -1.73.
GGAACUCAAAUUGAAAAGGTT against Manea: the z-score was -0.135.
Consider GGCUUGUUUUGCCCAGAUGTT against Olfr398, for which the z-score was -2.94 (active).
Turning to GGCCAUUGAUCAAGACAAGTT against Glyat, the z-score was 1.66.
On to GUACCUCAGAGCUCUGCAUTT against Helt, for which the z-score was -0.292.
The value for GGUGACUGACAGCUGCCAATT against Prima1 was 0.0318; that for GGUGUCCACAUUAAAUUACTT against Foxb1 was 2.21 (active); that for “CCAGUACAGAUGUGUUAAATT against N4bp2l2” was 1.68.
For GGCGGAAAUCAAAGGAGGATT against Dnmt1, the z-score is 0.791.
GGAACUGAGCCAAGAAGCUTT against Prox2: the z-score was -2.16 (active).
For GCAGGAAUGCGGUAUAAACTT against Inpp5f, the z-score was 0.707.
Take GGAGAAAGACAUCAGAAAGTT against Rdh16f2: the z-score was 0.942.
Consider GCAGCAUAGAGACUAAAUCTT against Usp17la, for which the z-score was 0.604.
As for GGUAAAGGUAAACUUAUACTT against Vmn1r148, the z-score is -4.68 (active).
In the case of GCUUCCUUCUGCUAGAUGGTT against Oxct2a, the z-score is -0.409.
For the sequence GGCUGUCCUUUUCCUCUUATT against Yipf6, the z-score is 1.49.
Regarding GCUAUUUCUGCCUUUAGUCTT against Scamp5, the z-score was -0.0682.
In the case of GCUGCACAAGUGCAUUUUUTT against Srp14, the z-score is -1.34.
Turning to GCCUCCUUUGCUUCAUUUCTT against Fcer1g, the z-score was 1.83.
The result for GGCGGUAACCACUUUCACGTT against Mycn reads -0.567; that for GGAACUUACAUGAAUUCCATT against Slco1a4, -0.229; that for GGAGCCUAUACUGAUUUAUTT against Tomm7, 2.13 (active).
With “GGAAGAACUAGAGUCAUAUTT against Eps8l1”, the z-score was -0.0721.
Turning to GGAAUCAGGAAUGCUACUUTT against Tsr1, the z-score was 0.216.
In the case of GGGAUCUAAAGGCUGAAAATT against Mark4, the z-score was -0.291.
The result for CGAAGAAAACCAUAAGGACTT against Bdnf reads -0.876.
GGCCAAUAGGACAUAUCUATT against Qprt: the z-score was -0.443.
Regarding GCCAGUUUUGGUAUCCCGUTT against Lpcat2, the z-score is -1.2.
As for GCUCUAGGGUCGUAAUGUUTT against Ralb, the z-score is -2.33 (active).
The value for GGCACUGCUAUUAACUACATT against 4933414I15Rik was -0.906; that for GCCCAGAGAAUGACCUAUATT against 9130019O22Rik was 0.54; that for GGCCCAUAAUUAAAUGUUUTT against Stac2 was 0.438.
As for GGGUUUUUUUAGAGAGAUUTT against Susd3, the z-score is -2.11 (active).
GGAUGAUGACUUCCUAGGGTT against Cpne7: the z-score was -0.622.
For GGAACACUUUAAGACCAAATT against Fmnl1, the z-score is 0.482.
As to GGGAUUGCAUGGUUAAACUTT against Nfam1, the z-score is -0.901.
In the case of GCUAUGGAUCAAAGAAUUATT against Senp1, the z-score is 0.204.
The value for GGAUGAAUGGAAUUUACUGTT against Fbh1 was 0.406.
As for CGGAACCUUAUUUAAAACUTT against Sirt5, the z-score is 0.732.
As for CCUUAGUAUGUAUGUGGUATT against Map10, the z-score is -2.65 (active).
For GCUCAGAGCAUGUUGGUGGTT against Dstyk, the z-score is -0.805.
On to GCAGACUCCCAUGUGGAUUTT against 1700067K01Rik, for which the z-score was 1.96.
